# Test results as given in PubChem BioAssay (EPA / NIEHS).
# Active and inactive are the calls of the source. Rule for the calls: active = hit-call score of the fitted dose curve at least 0.9, where 1 is the maximum; inactive = score below 0.9.
# System: not listed separately
# Experiment: ATG_PBREM_CIS: Attagene CIS-FACTORIAL HepG2 Assay for human Phenobarbital-responsive Enhancer Module (PBREM) (AID 2282955)
# Conditions: HepG2 PBREM cis-reporter, Attagene multiplexed transcription; actives raise or lower the signal
# How it was run: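 Endogenous transcription factors in human liver HepG2 cells drive a PBREM cis-element reporter, whose transcript level after 24 h treatment is quantified by RT-PCR with capillary electrophoresis; activity fitted in both directions against DMSO.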
row,Structure (SMILES),outcome
1,CC1(C)CC(=O)CC(C)(C)N1[O],inactive
2,SCc1ccco1,inactive
3,O=CNC(N1CCN(C(NC=O)C(Cl)(Cl)Cl)CC1)C(Cl)(Cl)Cl (stereo not given),inactive
4,C[C@]12CCC(=O)C(O)=C1CC[C@@H]1[C@@H]2CC[C@]2(C)C(=O)CC[C@@H]12,inactive
5,CSc1nc(N=[N+]=[N-])nc(NC(C)C)n1,inactive

# Target: Paired box protein Pax-6 (Homo sapiens) (UniProt P26367)
# Sequence (P26367 whole entry, looked up): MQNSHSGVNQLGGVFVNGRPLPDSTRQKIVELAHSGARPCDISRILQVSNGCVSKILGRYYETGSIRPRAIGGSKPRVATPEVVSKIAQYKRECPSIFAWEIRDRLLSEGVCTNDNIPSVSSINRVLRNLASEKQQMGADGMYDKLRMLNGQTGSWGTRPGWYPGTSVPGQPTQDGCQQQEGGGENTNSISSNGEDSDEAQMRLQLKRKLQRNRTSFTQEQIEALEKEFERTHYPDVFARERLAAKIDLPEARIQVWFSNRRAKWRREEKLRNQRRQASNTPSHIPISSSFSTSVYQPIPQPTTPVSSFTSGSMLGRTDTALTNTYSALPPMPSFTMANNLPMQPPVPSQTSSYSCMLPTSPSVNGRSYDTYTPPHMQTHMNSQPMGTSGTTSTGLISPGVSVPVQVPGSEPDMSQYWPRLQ
# Experiment: ATG_Pax6_CIS: Attagene CIS-FACTORIAL HepG2 Assay for human Paired Box 6 (PAX6) (AID 2282956)
# Conditions: HepG2 CIS-FACTORIAL PAX6 reporter transcription, RNA readout; actives raise or lower the signal
# How it was run: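 Values derive from bidirectional curve fitting of reporter mRNA signal relative to DMSO. HepG2 cells bearing transfected cis-regulated MRTUs were exposed for 24 h; transcripts were read by RT-PCR and capillary electrophoresis.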
Structure (SMILES),outcome,AC50
Nc1ccc(-c2ccc(N)c(N)c2)cc1N,inactive,–
CCOP(O)OCC,inactive,–
C#CC1(O)CCCCC1,inactive,–
O=c1[nH]c(Cl)c(Cl)cc1Cl,inactive,–
CCC(C)c1cc(C(C)(C)C)cc(-n2nc3ccccc3n2)c1O (stereo not given),inactive,–
[CH3][Sn]([Cl])([Cl])[Cl],inactive,–
Nc1c(Cl)c(Cl)c(Cl)c(Cl)c1Cl,inactive,–
COC(=O)c1ccccc1S(=O)(=O)NC(=O)Nc1nc(C)cc(C)n1,inactive,–
Nc1ccccc1C(=O)OCCc1ccccc1,inactive,–
N#Cc1cccc(C#N)c1,inactive,–
O=C(O)CCCc1ccc(N(CCCl)CCCl)cc1,inactive,–
Nc1cc(Cl)cc(Cl)c1,inactive,–
COc1ncc(F)c2nc(S(=O)(=O)Nc3c(F)cccc3F)nn12,inactive,–
COC(C)(C)CCC[C@H](C)C/C=C/C(C)=C/C(=O)OC(C)C,–,100 µM (active)
[CH3][Sn]([CH3])([Cl])[Cl],inactive,–
BrCBr,inactive,–
CCc1cccc(C)c1N(C(=O)CCl)[C@@H](C)COC,inactive,–
O=P1(NCCCl)OCCCN1CCCl (stereo not given),inactive,–
CC(Cc1ccc(C(C)(C)C)cc1)CN1C[C@@H](C)O[C@@H](C)C1 (stereo not given in full),inactive,–
O=C(O)c1cc[c]([Hg][Cl])cc1,inactive,–
